{"source": "PubChem BioAssay AID624300", "about": "(Southern Research Specialized Biocontainment Screening …, 2012)", "note": "Screen size: about 2,400 compounds; about 360 (15%) were called active. Not all results are given here. Measured potencies and affinities stand elsewhere. A number with no mark means an inactive call.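 The calls were made as follows: active = viability falls under 70% at one or more tested concentrations, taken as toxicity; inactive = viability stays over 70% at every dose.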", "data": [{"assay": "HeLa cell cytotoxicity, dose response, cytotoxicity control for MgcRacGAP inhibitor project (AID 624300);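 also: 100% = median of untreated control wells on the same plate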", "conditions": "CellTiter-Glo luminescence, 24 h; series mostly up to 100 µM; viability: at the top concentration", "units": {"viability": "%"}, "values": [{"molecule": "O=C(N/C(=C\\c1ccc(O)cc1)C(=O)N1CCCCC1)c1ccccc1", "viability": 102}, {"molecule": "S=c1[nH]nc(-c2ccncc2)n1/N=C/C=C/c1ccccc1", "viability": 109}, {"molecule": "COc1cccc(OC)c1OCCCN1CCOCC1", "viability": 103}, {"molecule": "CCOC(=O)c1[nH]c2ccccc2c1NC(=S)Nc1ccccc1", "viability": 103}, {"molecule": "CCC(=O)Nc1ccc(Nc2ccccc2)cc1", "viability": 118}, {"molecule": "COc1cccc2[nH]c(C(=O)NN)c(N)c12", "viability": 90.4}, {"molecule": "CC1CN(CCOCCOc2ccccc2-c2ccccc2)CC(C)O1", "note": "(configuration not stated)", "viability": 87.1}, {"molecule": "O=C1C(Cl)=C(NC(=O)c2ccccc2)C(=O)C(Cl)=C1NC(=O)c1ccccc1", "viability": 106}, {"molecule": "O=C1c2ccccc2NC(c2ccc(O)cc2)N1/N=C/c1ccc(O)cc1", "note": "(configuration not stated)", "viability": 100}, {"molecule": "COc1ccc(NC2CCCN(C(=O)c3ccccc3C(F)(F)F)C2)cc1", "note": "(configuration not stated)", "viability": 94.8}, {"molecule": "COC(=O)c1cc(NCc2c(F)cccc2Cl)ccc1N1CCOCC1", "viability": 106}, {"molecule": "COc1ccc(C=Nc2ccc3[nH]ncc3c2)c(O)c1", "viability": 101}, {"molecule": "COc1ccc2[nH]c3c(=O)n(CCCCC(=O)N4CCC(C(N)=O)CC4)c(=S)[nH]c3c2c1", "viability": 109}, {"molecule": "CCOC(=O)c1[nH]c2ccc(OC)cc2c1NC(=O)c1ccccc1C(=O)O", "viability": 83.2}, {"molecule": "COc1ccc2[nH]c3c(=O)n(Cc4ccc(C(=O)N5CCC(C(N)=O)CC5)cc4)c(=S)[nH]c3c2c1", "viability": 80.8}, {"molecule": "CCOC(=O)C1CCN(C2=NC(=O)/C(=C/c3ccc(O)cc3)S2)CC1", "viability": 96.4}, {"molecule": "c1ccc(-c2ccccc2OCCOCCN2CCOCC2)cc1", "viability": 85.7}, {"molecule": "COc1cc(NC(C)CCCNC(C)C)c2ncccc2c1OC", "note": "(configuration not stated)", "viability": 93.5}, {"molecule": "C=CCc1cc(OC)ccc1OCCN1CC(C)OC(C)C1", "note": "(configuration not stated)", "viability": 95.6}, {"molecule": "Cc1cc(O)ccc1NC(=O)c1ccccc1", "viability": 94}, {"molecule": "O=C(Cc1coc2cc(O)ccc12)N1CCN(S(=O)(=O)c2ccc(Br)cc2)CC1", "viability": 90.8}, {"molecule": "S=C(NCCN1CCOCC1)Nc1ccc(Nc2ccccc2)cc1", "viability": 97.8}, {"molecule": "COc1ccc(CN2CCN(Cc3ccccc3F)CC2)c(OC)c1", "viability": 92.1}, {"molecule": "CCN(Cc1ccccc1)C1CCN(Cc2ccc(SC)cc2)CC1", "viability": 97.6}, {"molecule": "CC1CCCCN1CC(=O)Nc1ccc(N2CCCCCC2)cc1", "note": "(configuration not stated)", "viability": 105}, {"molecule": "CC(=O)N1CCN(c2ccc(NCc3cccs3)cc2)CC1", "viability": 104}, {"molecule": "Oc1ccc(/C=N/NC(=S)N2CCOCC2)cc1", "viability": 107}, {"molecule": "Cc1c(NC(=S)N/N=C/c2ccc(O)cc2)c(=O)n(-c2ccccc2)n1C", "viability": 90.6}, {"molecule": "COc1cc(CN2CCN(C(=O)CC(C)C)CC2)cc(OC)c1O", "viability": 91.8}, {"molecule": "O=C(/C=C\\c1ccco1)c1ccc(NC(=O)c2ccco2)cc1", "viability": 101}, {"molecule": "O=C(O)CCCNC(=O)/C=C/c1ccco1", "viability": 103}, {"molecule": "CCCN1C(=O)S/C(=C/c2ccc(N3CCOCC3)o2)C1=O", "viability": 85}, {"molecule": "O=C(O)CCCN1C(=O)/C(=C\\c2ccco2)SC1=S", "viability": 94}, {"molecule": "CCn1c(=S)[nH]c2c(=O)n(C)c(=O)n(C)c21", "viability": 90.8}, {"molecule": "COc1cc(/C=N/NC(=O)CCN2CCN(C(c3ccccc3)c3ccccc3)CC2)ccc1O", "viability": 106}, {"molecule": "COc1ccc2cc(OCC(=O)NNC(=O)Nc3ccc(C(C)=O)cc3)ccc2c1", "viability": 106}, {"molecule": "COc1cc(/C=N/NC(=O)C(=O)Nc2ccccn2)ccc1O", "viability": 105}, {"molecule": "O=[N+]([O-])c1cc(Br)c(O)c(C=Nc2ccc(N3CCOCC3)cc2)c1", "viability": 95.3}, {"molecule": "CN(C)c1ccc(NS(=O)(=O)c2cc(Cl)ccc2Cl)cc1", "viability": 104}, {"molecule": "CCOC(=O)N1CCC(N2CCN(S(=O)(=O)c3ccc4ccccc4c3)CC2)CC1", "viability": 97.3}, {"molecule": "Nc1ccc2c(c1)Cc1cc(N)c(Br)cc1-2", "viability": 99.7}, {"molecule": "COc1cc(-c2cc(-c3ccc(F)cc3)nc(N)c2C#N)ccc1O", "viability": 105}, {"molecule": "COc1cc(-c2cc(C(=O)O)c3c(OC)c(OC)c(OC)cc3n2)ccc1O", "viability": 104}, {"molecule": "O=C1CC(c2ccccc2)CC(O)=C1C=Nc1ccc(O)cc1", "note": "(configuration not stated)", "viability": 105}, {"molecule": "S=c1[nH]nc2sc3ccccc3n12", "viability": 90.2}, {"molecule": "Oc1ccc(N2CCN(c3ccnc4cc(Cl)ccc34)CC2)cc1", "viability": 82.4}, {"molecule": "O=C(O)c1c2c(nc3ccccc13)/C(=C/c1ccc(O)cc1)CCC2", "viability": 89.2}, {"molecule": "COc1cc(/C=N/NC(=O)c2cccc([N+](=O)[O-])c2)ccc1O", "viability": 96.9}, {"molecule": "COc1cc(/C=N/NC(=O)CCc2ccccc2)ccc1O", "viability": 97.8}, {"molecule": "COc1cc(/C=N/NC(=O)CN(Cc2ccco2)S(=O)(=O)c2ccccc2)ccc1O", "viability": 88.9}, {"molecule": "COc1ccc(NS(=O)(=O)c2cccc(C(=O)NN=Cc3ccc(O)c(OC)c3)c2)cc1", "viability": 98.1}, {"molecule": "COc1cc(/C=N/NC(=S)Nc2cccc(C(=O)O)c2)ccc1O", "viability": 102}, {"molecule": "COc1cc(/C=N/NC(=O)c2ccccc2)ccc1O", "viability": 82.1}, {"molecule": "COc1cc(/C=N/NC(=O)CCn2nnc3ccccc32)ccc1O", "viability": 105}, {"molecule": "COc1cc(/C=N/NC(=O)CNC(=O)c2ccc3c(c2)OCCO3)ccc1O", "viability": 112}, {"molecule": "COc1cc(CN2CCC(C(=O)N3CCN(c4ccccc4F)CC3)CC2)ccc1O", "viability": 96.1}, {"molecule": "COc1cc(/C=C/C(=O)OCC(=O)Nc2c(C)n(C)n(-c3ccccc3)c2=O)ccc1O", "viability": 100}, {"molecule": "Oc1ccc(Cl)cc1N=Cc1sc2ccccc2c1Cl", "viability": 96.4}, {"molecule": "COCc1cc(C)nc(OCC(=O)N/N=C/c2ccc(O)cc2)c1C#N", "viability": 93.9}, {"molecule": "O=C(Cc1cccs1)N/N=C\\c1ccc(O)cc1", "viability": 101}, {"molecule": "COCCNC(=O)COc1ccc(Nc2ccccc2)cc1", "viability": 97.8}, {"molecule": "COc1ccc(N2CCN(c3ncccc3C#N)CC2)cc1", "viability": 101}, {"molecule": "COc1cc(/C=C/C(=O)OCC(=O)NNC(=O)c2cc(Cl)ccc2OC)ccc1O", "viability": 98.7}, {"molecule": "C=CCN1C(=O)CSC1=Nc1ccc(O)cc1", "viability": 114}, {"molecule": "COc1ccc(N2CCN(CC(=O)N3c4ccccc4CC3C)CC2)cc1", "note": "(configuration not stated)", "viability": 94.6}, {"molecule": "Cc1[nH]c2ccccc2c1N=Nc1c(C)n(C)n(-c2ccccc2)c1=O", "viability": 91.2}, {"molecule": "COc1ccc(NC(=O)c2ccc(NC(=O)CN3CCN(c4ccc(O)cc4)CC3)cc2)cc1", "viability": 97.1}, {"molecule": "COc1ccc(NC2CCCN(C(=O)CCc3ccccc3F)C2)cc1", "note": "(configuration not stated)", "viability": 102}, {"molecule": "COC(=O)CCNCCSc1nnc(-c2ccco2)n1Cc1ccccc1", "viability": 100}, {"molecule": "CCOC(=O)c1sc(/N=C/c2ccc(O)cc2O)cc1C", "viability": 99}, {"molecule": "COc1cc(/C=N/NC(=O)c2nc(-c3ccccc3)n(-c3ccccc3)n2)ccc1O", "viability": 99.1}, {"molecule": "COc1cc(/C=N/NC(=O)c2ccc(=O)[nH]n2)ccc1O", "viability": 110}]}]}
